Lassa entry inh = inhibitors of Lassa virus binding or cell entry. Potency, µM (highest dose often 37.9 µM), inactives show at the highest dose activity change, negative = inhibition, usual class: inhibitors. 300,000 compounds, 1.2% hits. Lassa virus pseudotype entry inhibition, cell reporter; calls by dose curve; tested in HEK293 cells; note: potency is the fitted concentration of half-maximal effect; % is set by controls: 0 for no effect and ±100 for the full control effect; nearly all actives have a fitted effect of over 50% in size
Shiga inhibitor = inhibitors of Shiga toxin in Vero cells | Vero cells, Shiga toxin protein synthesis inhibition reporter | inhibition, % at 38.7 µM | 290,000 compounds, 9.2% hits | AID 2315; in the data active = inhibition mostly above about 28%, no sharp cut-off; inactive = mostly below about 43%; note: 0% is about no effect
Marburg entry inh = Marburg virus entry inhibition; Marburg virus pseudotyped entry inhibition, cell reporter; Potency, µM (highest dose often 37.8 µM), inactives show at the highest dose activity change, negative = inhibition, actives largely listed as inhibitors; 300,000 compounds, 1.8% hits; calls by dose curve; tested in HEK293 cells; note: potency is the fitted concentration of half-maximal effect; % is set by controls: 0 for no effect and ±100 for the full control effect
Cycloheximide cs = counter-screen hit for Shiga toxin inhibitors, cycloheximide. 300,000 compounds, 12% hits. max response, %. AID 2314. cell reporter, cycloheximide protein synthesis inhibition counterscreen; in the data active = max response mostly above about 13%, no sharp cut-off; inactive = mostly below about 14%; note: read at 38.3 µM for the half of the compounds with a filed dose; 0% is about no effect
* hit, by the source's call; u = inconclusive; x = no result shown; + = active, no number; [ ] = dose if it differs, or a comment. Hits are enriched below; roughly 12% of the tested compounds scored in any of these assays.

SMILES	Lassa entry inh	Shiga inhibitor	Marburg entry inh	Cycloheximide cs
C=C(C)COc1ccc(C2NC(=O)c3ccccc3O2)cc1OCC (stereo not drawn)	-28.8%	-3.0	1.5%	-2.7
Cc1ccc(OCc2nc(-c3ccc(Cl)cc3)n[nH]2)cc1	u	63.4*	-18.1%	20.3*
CCN1CCN(C2=C(NS(=O)(=O)c3ccccc3)C(=O)c3ccccc3C2=O)CC1	x	14.7	x	11.9*
CN1CCN(c2ccc(NC(=O)c3ccc(Br)o3)cc2)CC1	x	76.3*	x	30.3*
CC(C)C(=O)N1CCN(c2ccccc2NC(=O)COc2ccc(C3CCCCC3)cc2)CC1	-12.0%	-12.5	7.94µM*	1.5
COc1nc(NCCc2ccc(OC)c(OC)c2)nc(Nc2ccccc2)n1	u	x	-24.3%	54.4*
Cc1ccc(C(=O)O/N=C(\N)c2ccc(Br)cc2)cc1	u	60.2*	u	32.8*
COc1ccc(S(=O)(=O)N2CCN(C(=O)c3cc(-c4ccc(Br)cc4)n[nH]3)CC2)cc1OC	10µM*	-7.4	u	9.6
Cc1cccc(OCC(=O)O/N=C(\N)c2ccc(Br)cc2)c1	11.7%	-15.9	u	-3.8
COc1ccccc1-n1cc(-c2ccc(C)cc2)[nH]c1=S	u	31.8*	u	23.0*
CS/C(N)=N/N=C/c1cc(C)ccc1O	x	61.0*	x	38.1*
O=C(Nc1ccc(Br)cc1)Nc1ccccc1F	u	107.2*	10.0%[46.1 µM]	49.8*
Cc1cc(C(=O)CSc2nnnn2C)c(C)n1-c1ccc2c(c1)OCCO2	26.7%	142.4*	-22.1%	37.5*
CCCSc1nnc(NC(=O)Nc2ccccc2)s1	12.2%	20.7	-23.2%	18.8*
COc1ccc(S(=O)(=O)N(CCO)c2ccccc2CN(C)CC=Cc2ccc(Cl)cc2)cc1	x	-3.7	x	3.8
CC1CCc2c(sc(NC(=O)CSc3ncn[nH]3)c2C#N)C1 (stereo not drawn)	x	-19.1	x	-2.6
CCOC(=O)CC1=C(C(=O)OCC)[C@H](c2ccc(OC)c(OC)c2)C(C#N)=C(N)O1	x	x	0.9%	x
CCc1cccc2c1NC(=O)C21N2CCCC2C(C(=O)c2ccc3ccccc3c2)C12C(=O)Nc1ccccc12 (stereo not drawn)	u	-4.2	10µM*	1.3
Cc1ccccc1C(=O)Nc1nnc(SCc2cc(=O)c3c(C)ccc(C)c3[nH]2)s1	-14.6%[46.1 µM]	x	x	x
NC(=O)c1ccccc1OCc1nc2ccccc2s1	u	97.3*	u	33.6*
COc1ccc(/C=C2\SC(=S)N(CCC(=O)Nc3cccc(O)c3)C2=O)cc1	x	62.2*	x	39.1*
Cc1ccc(C2=NNC(C(O)C(O)C(O)CO)S2)cc1 (stereo not drawn)	6.8%	60.5*	3.8%	56.7*
COCC(=O)Nc1nc(-c2ccc([N+](=O)[O-])cc2)cs1	x	36.8	x	1.1
CC1(N=Cc2cc(Cl)ccc2O)COP(=O)(Nc2ccccc2)OC1 (stereo not drawn)	10.4%	x	3.2%	x
CCN(CC)c1ccc(/C=N/N2CCN(c3ccccc3OC)CC2)cc1	x	24.6	x	2.9
SMILES	Lassa entry inh	Shiga inhibitor	Marburg entry inh	Cycloheximide cs
O=[N+]([O-])c1cccc(N/N=C/c2cccc3ccccc23)c1	-31.1%	42.2*	-17.4%	29.8*
O=[N+]([O-])c1ccccc1/C=C/c1ccc2ccccc2n1	-14.3%[46.1 µM]	48.5*	u	40.0*
O=C(Nc1ccc(O)c(-c2nc3ccccc3o2)c1)c1ccc(Br)cc1	4.4%[46.1 µM]	x	x	x
COc1ccc(S(=O)(=O)Nc2cccc(-c3ccc(N4CCCC4)nn3)c2)cc1F	-17.3%[46.1 µM]	x	x	x
COC(=O)c1ccc(NC(=O)CC2C(=O)N(c3cccc(F)c3)C(=O)N2CC(C)C)cc1 (stereo not drawn)	0.3%[46.1 µM]	x	-17.4%[46.1 µM]	x
Cc1cc(=O)oc(C)c1C(=O)OCC(=O)c1ccccc1	-9.6%	33.7	0.0%	29.6*
CC12CCC(C(=O)NNc3ccccc3)(OC1=O)C2(C)C (stereo not drawn)	x	-5.6	x	-2.0
Clc1ccc(OCC#CCN2CCCC2)cc1	20.2%[46.1 µM]	61.2*	u	23.1*
CS(=O)(=O)N(CC(=O)N1CCCC1)c1ccc(Cl)cc1	1.1%[46.1 µM]	-5.7	12.7%[46.1 µM]	-2.2
COc1ccc(NCC(=O)N/N=C/C=C/c2ccccc2[N+](=O)[O-])cc1	-1.1%	5.7	-6.9%	-2.8
COc1ccc(NC(=O)CC2C(=O)N(c3ccc(C)cc3)C(=O)N2Cc2ccc(C)cc2)cc1 (stereo not drawn)	-2.1%[46.1 µM]	x	-6.9%[46.1 µM]	x
O=C(c1cccc(Cl)c1)C1CCCN(Cc2ccon2)C1 (stereo not drawn)	x	-23.4	x	-1.0
O=C(COC(=O)C12CC3CC(CC(O)(C3)C1)C2)Nc1ccccc1OC(F)F	2.2%	4.3	0.4%	11.0
COc1ccc(NC(=O)CCc2c(C)nn(-c3ccc(N4CCOCC4)nn3)c2C)cc1Cl	26.7%[46.1 µM]	x	x	x
Cc1cccc2nc(CSc3nc4ccccc4o3)cn12	18.8%	+	u	49.3*
O=C(Nc1ccccc1)c1ccncc1	-9.3%	-1.2	0.0%	-3.1
COc1ccc2c(c1)Cc1sc(NC(=O)c3ccco3)nc1-2	u	61.7*	-17.8%	74.4*
Cc1ccc(C(OCC(C)(C)C[N+](C)(C)C)c2ccccc2)cc1 (stereo not drawn)	-28.0%[46.1 µM]	14.3	u	-0.4
Cc1[nH]cnc1CSCc1ccc(Cl)cc1	1.4%	73.1*	8.6%	22.8*
CSc1ccccc1NC(=O)c1cc(CC(C)C)on1	x	69.5*	x	62.3*
O=C(CCCc1nc2ccccc2s1)NNC(=O)CCN1CCN(Cc2ccccc2)CC1	13.3%	22.7	-4.5%[46.1 µM]	-0.9
O=C(NCCc1ccc(F)cc1)c1cccc(NC(=O)c2ccccc2)c1	x	43.6	x	23.2*
O=C(NCCO)c1ccc2c3n(nc2c1)-c1ccccc1CO3	x	44.0*	x	38.8*
COCCn1c(=O)c2c(nc3n2CC(C)CN3CCc2ccccc2)n(C)c1=O (stereo not drawn)	x	-2.1	x	-3.3
CCOC(=O)C1(CCOc2ccccc2)CCN(Cc2cc(OC)c3c(c2)OCO3)CC1	u	-8.7	2.82µM*	-1.1
SMILES	Lassa entry inh	Shiga inhibitor	Marburg entry inh	Cycloheximide cs
O=C(Nc1nc2ccccc2[nH]1)c1cc(F)cc(F)c1	9.4%[46.1 µM]	67.4*	u	67.5*
CC1(C)Cc2c(sc3nc4n(-c5ccccc5)cnn4c(=O)c23)CO1	14.6%	-5.8	20.2%	-2.0
CCCOc1ccccc1C1CC(=O)Nc2cc3c(cc21)OCCO3 (stereo not drawn)	u	9.4	2.82µM*	-2.5
Cc1nc(-c2ccc(Cl)cc2)sc1C(=O)NNC(=O)C(C)C	6.0%[46.1 µM]	-9.6	10.2%[46.1 µM]	8.2
O=C(/C=C/c1cccs1)N1CCN(c2ccccc2)CC1	17.8%	-11.0	7.0%	0.3
O=C(NCCc1ccccc1)c1ccccc1NS(=O)(=O)N1CCCC1	4.1%	42.6*	1.5%	33.3*
O=C(O)CCCC(=O)N1CCc2cc(S(=O)(=O)NCc3ccc(F)cc3)ccc21	x	18.6	x	-1.4
Cc1cc(OCc2cccc(Cl)c2)c(C)cc1CN1CCOCC1	u	25.0	u	23.8*
O=S(=O)(Nc1cccc(-c2ccc(N3CCCCCC3)nn2)c1)c1ccccc1	-13.6%[46.1 µM]	x	x	x
O=C(COC(=O)c1ccc([N+](=O)[O-])o1)Nc1ncc(Cl)cc1Cl	2.4%[46.1 µM]	x	9.3%	x
Cc1ccccc1NC(=O)c1sc2nc3n(c(=O)c2c1C)N=C(c1ccccc1)CS3	-5.4%[46.1 µM]	x	-8.6%[46.1 µM]	x
Cc1ccc(OCC(=O)Nc2cccc(C)n2)c(C)c1	10.4%	76.8*	u	35.8*
O=C(Nc1cccc(Cl)c1)OC1CN2CCC1CC2 (stereo not drawn)	x	55.6*	x	25.6*
Cc1cccc(C(=O)NC(=S)Nc2c(C)n(C)n(-c3ccccc3)c2=O)c1	-3.2%[46.1 µM]	x	9.4%[46.1 µM]	x
COC(=O)Cn1c(=NC(=O)c2cccc(OC)c2)sc2cc(OC)ccc21	-0.6%	30.3	u	10.1

Compound activity deposited in PubChem BioAssay by National Center for Advancing Translational Sciences (NCATS).
